Assay outcomes as filed in PubChem BioAssay.
TexasRed fluor – Total Fluorescence Counterscreen for Inhibitors of the Interaction of Thyroid Hormone Receptor and Steroid Receptor Coregulator 2; Potency, µM (highest dose often 106 µM), for inactives: at the highest dose fluorescence change, negative = quenching; TRb/SRC2 Texas Red total fluorescence interference; AID 1479, 2009; actives 0.29% (n = 280,000); active = well fitted curve in either direction with a large enough effect; inconclusive = small, poorly fitted or top-dose-only effect
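Human TRb ligand-binding domain at 0.6 uM with 20 nM Texas Red SRC2 peptide in Tris buffer containing 1 uM T3 and 5% DMSO, incubated with compound 5 h at ambient temperature. Total fluorescence (555/632 nm) calculated as parallel + 2 × perpendicular.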
Tau fluor cs – Counterscreen qHTS for Inhibitors of Tau Fibril Formation, Fluorescence Polarization; tau K18 P301L Alexa594 fluorescence, heparin fibrillization; Potency, µM (titrated, usually from 57.7 µM), without a hit: at the highest dose activity change, negative = decrease; actives 0.93% (n = 280,000); AID 1463, 2008; also: nearly all actives have a fitted effect of over 55% in size
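Human tau K18 P301L (15 uM unlabeled, 0.24 uM Alexa 594-labeled) in 100 mM sodium acetate pH 7 with 20 uM heparin, 6 hr at 37 C. ThT 30 uM added, 1 hr ambient; Alexa 594 FP and total fluorescence read at 555/632 nm.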
Tau fibril FP – qHTS for Inhibitors of Tau Fibril Formation, Fluorescence Polarization. Microtubule-associated protein tau (Homo sapiens), P10636. K18 P301L tau heparin fibrillization, Alexa594 FP, 6 h. Potency, µM (series often up to 57.7 µM), inactives show at the top dose activity, negative = inhibition, usual class: inhibitors. actives 0.39% (n = 280,000); also: nearly all actives have a fitted effect of over 55% in size
Target sequence (P10636 561-689 P618L limits assumed): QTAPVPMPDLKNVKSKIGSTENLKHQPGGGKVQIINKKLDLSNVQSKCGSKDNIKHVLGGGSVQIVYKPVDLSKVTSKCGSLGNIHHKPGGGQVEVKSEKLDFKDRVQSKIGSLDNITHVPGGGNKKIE
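Compound effects on tau fibrillization are measured by Alexa 594 fluorescence polarization (ex 555, em 632 nm). K18 P301L tau is used at 15 uM with 0.24 uM labeled tracer, and 20 uM heparin induces aggregation over 6 hr at 37 C.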
Tau fibril ThT – qHTS for Inhibitors of Tau Fibril Formation, Thioflavin T Binding; Potency, µM (highest dose often 57.4 µM), for the others: top-dose activity, negative = inhibition, most hits filed as inhibitors; recombinant tau K18 P301L, heparin-induced fibrillization, ThT fluorescence; Microtubule-associated protein tau (Homo sapiens), P10636; AID 1460, 2008; actives 2.1% (n = 270,000); also: nearly all actives have a fitted effect of over 55% in size
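Fibril formation assay: tau K18 P301L at 15 uM with trace Alexa 594 label, heparin inducer 20 uM, pH 7 sodium acetate buffer, 37 C for 6 hr; endpoint ThT signal.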
TRb SRC2 PPI – qHTS for Inhibitors of the Interaction of Thyroid Hormone Receptor and Steroid Receptor Coregulator 2. TRbeta-SRC2 peptide binding, fluorescence polarization; receptor liganded with 1 µM T3. Potency, µM (titrated, usually from 106 µM), for inactives: at the top dose activity change, negative = inhibition, hits mostly inhibitors. actives 0.065% (n = 280,000). AID 1469, 2008;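 also: plate controls were bound peptide for no effect and peptide without receptor for full effect; nearly all actives have a fitted effect of over 50% in size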
Target sequence (P10828 whole entry, looked up): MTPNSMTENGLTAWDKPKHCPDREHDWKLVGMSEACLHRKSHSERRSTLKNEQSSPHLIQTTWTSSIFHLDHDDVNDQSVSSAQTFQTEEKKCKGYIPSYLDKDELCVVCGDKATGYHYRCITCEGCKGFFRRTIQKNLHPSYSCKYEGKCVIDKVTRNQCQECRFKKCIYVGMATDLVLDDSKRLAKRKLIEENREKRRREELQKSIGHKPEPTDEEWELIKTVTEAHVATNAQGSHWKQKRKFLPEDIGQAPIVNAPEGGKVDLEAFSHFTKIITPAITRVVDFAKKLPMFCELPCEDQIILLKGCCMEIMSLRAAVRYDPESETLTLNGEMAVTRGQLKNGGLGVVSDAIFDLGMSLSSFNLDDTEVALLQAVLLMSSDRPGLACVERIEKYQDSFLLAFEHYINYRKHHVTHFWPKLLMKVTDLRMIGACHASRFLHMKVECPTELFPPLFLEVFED
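Decrease in fluorescence polarization of 20 nM Texas Red SRC2 coactivator peptide flagged inhibition of its binding to 0.6 uM TRb LBD; 1 uM T3 included, incubation 5 hr, ex 555/em 632 nm.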
Active calls of the source: *; ? = inconclusive; . = no result shown; [ ] = remark or other dose. This is a sample that favours compounds with a hit; in the whole collection about 3.1% have one here. Unless noted, calls follow the shape of the dose curve; as a rule, active = well fitted curve in the direction sought with a large enough effect; inconclusive = small, poorly fitted or top-dose-only effect, or another doubt; inactive = no such curve, though single readings can be large; an effect the other way counts as inactive or inconclusive. Unless noted, % is scaled to controls: 0 for no effect and ±100 for the full control effect; potency is read from the fitted curve at half-maximal effect.

SMILES | TexasRed fluor | Tau fluor cs | Tau fibril FP | Tau fibril ThT | TRb SRC2 PPI
CCN1C(=O)/C(=C/C=C2\C=CN(CC)c3ccccc32)SC1=S | -3% | ? | ? | 2.2µM* | 4%
Nc1ccc(N2CCCCC2)c2nonc12 | -2% | ? | ? | 8.9µM* | ?
Nc1c(C(=O)N/N=C/c2ccc(Cl)cc2)cnn1-c1ccccc1 | -2% | -2% | -2% | 0% | 0%
COc1ccc(CCNC2=C(Cl)C(=O)N(CCc3ccccc3)C2=O)cc1OC | 0% | -17% | 8% | ? | -2%
CCN1C(C)=C(C(=O)OC)C(c2ccccc2)N2C(=O)[C@](O)(C(=O)OC)C(c3ccccc3)C(C(C)=O)=C12 (stereo not given in full) | -3%[11.2 µM] | -25%[11.6 µM] | -12%[11.6 µM] | ? | 2%[11.2 µM]
N#CCCN1CCN(C(=S)c2ccc(-c3ccc(Cl)cc3)o2)CC1 | -3% | -23% | 5% | 20µM* | -2%
CN1/C(=C\C=N\O)C(C)(C)c2ccccc21 | 0% | 1% | -5% | ? | 2%
CCCC(C)C(=O)Nc1nc(C)c(-c2csc(Nc3ccccc3OC)n2)s1 (stereo not given) | 1% | ? | ? | ? | 13%
O=C(N/N=C/c1ccccc1Cl)c1nc2ccc([N+](=O)[O-])cc2c(=O)[nH]1 | -3% | ? | 1% | 10µM* | 8%
CNc1ccc(Br)cc(C(=O)/C=C/c2cc(OC)ccc2OC)c1=O | 2% | ? | ? | 10µM* | -18%
Cc1cc(N2CCC(C)CC2)nc2ccc(NC(=O)/C=C/c3cccc(Cl)c3)cc12 | 9% | 14µM*[quencher] | 24% | 6.3µM* | 17%
O=C1CCCC=C1[C@H](CCc1ccccc1)OC(=O)c1ccc(Br)cc1 | 1%[11.2 µM] | -7%[11.6 µM] | 3%[11.6 µM] | -18%[11.5 µM] | 1%[11.2 µM]
CN1/C(=C\C(=O)Nc2ccc(F)cc2)C(C)(C)c2ccccc21 | -11% | 10µM*[quencher] | 10% | ? | 4%
O=C(CCc1ccccc1O)N/N=C/c1ccc(Sc2cccc3cccnc23)o1 | -1% | 14µM*[quencher] | ? | -10% | 3%
Cc1ccccc1C1CC(=O)Oc2cc(O)ccc21 (stereo not given) | 100µM*[fluorescent] | -4%[126 µM] | ? | -12%[126 µM] | ?
O=C1Nc2ccccc2/C1=N/N=C/c1cccc(O)c1 | -9% | ? | 2% | 11µM* | 0%
O=C1C(Cl)=C(N2CCCCC2)C(=O)N1c1ccccc1Cl | -2% | ? | 20µM* | 14µM* | -7%
CCOc1ccccc1/C=N/NC(=O)c1cccc(S(=O)(=O)N(CC)CC)c1 | 1% | -19% | -2% | -10% | 1%
COC(=O)C1=C[C@@H](C(=O)OC)C2C3=C(C(=O)[C@@]2(C)NC(=O)c2ccccc2)[C@H](C)n2c(=O)n(-c4ccccc4)c(=O)n2[C@@H]3C1 (stereo not given in full) | -1% | . | . | . | -4%
Cc1nn(CCC(=O)N2CCN(c3ccccc3F)CC2)c(C)c1S(=O)(=O)N1CCCC1 | -2% | -6% | 7% | -10% | 0%
CN1/C(=C/C(=O)C2CC2)C(C)(C)c2ccccc21 | -2% | 6% | 6% | -6% | -3%
CN(C)[C@H]1C(=O)C(C(=O)NCN2CCCC2)=C(O)[C@]2(O)C(=O)C3=C(O)c4c(O)cccc4[C@](C)(O)[C@H]3C[C@H]12 | 14µM*[quencher] | . | . | . | ?
c1coc(-c2nc3ccccc3nc2-c2ccco2)c1 | -29% | ? | ? | 16µM* | 4%
O=C(OCCOCCOC(=O)c1ccccc1)c1ccccc1 | 4%[201 µM] | . | . | . | 10%[201 µM]
COc1cc(/C=C/C(=O)N2CCCCC2=O)cc(OC)c1OC | -2% | -15% | ? | 11µM* | 0%
SMILES | TexasRed fluor | Tau fluor cs | Tau fibril FP | Tau fibril ThT | TRb SRC2 PPI
CC(C)OP(=O)(OC(C)C)C(Nc1ccc([N+](=O)[O-])cc1)c1cccc([N+](=O)[O-])c1 (stereo not given) | -3% | -21% | 1% | -14% | 3%
COc1ccc(-n2cc(C(=O)NCCc3cc(OC)ccc3OC)c3ccccc3c2=O)cc1 | -6% | 1% | 11% | ? | 6%
COc1cccc(Nc2nc(-c3ccc4c(c3)OCCO4)cs2)c1 | -4% | 11µM*[quencher] | -8% | 7.1µM* | -1%
CC(C)N(C)CCOC(=O)/C=C/c1ccccc1 | -1%[53 µM] | 6% | -4% | 3% | 11%[53 µM]
O=C(O)c1cccc(N/N=C/c2cc(Br)cc(Br)c2O)c1 | -18% | 18µM*[quencher] | ? | 11µM* | -4%
COc1ccc(Cl)cc1C(=O)N/N=C/c1ccc(N2CCOCC2)cc1 | -3% | -23% | 1% | 11µM* | -2%
O=C(N/N=C\c1cccc([N+](=O)[O-])c1O)C1COc2ccccc2O1 (stereo not given) | -2% | -13% | 10% | 7.9µM* | -3%
Cc1ccsc1/C=C1/C(=O)NN(c2ccccc2)C1=O | -4% | -29% | 8% | ? | 0%
CN1C(=O)/C(=C/C=C2\SCCN2C)N(C)C1=S | -3% | -15% | -8% | 28µM* | -1%
O=[N+]([O-])c1cc(/C=N/n2cnnc2)ccc1N1CCCC1 | -1% | -9% | 5% | 7.9µM* | -7%
COc1cccc(NC(=O)/C(C#N)=C\c2cn(Cc3ccc(Cl)cc3)c3ccccc23)c1 | 1% | -21% | ? | 2% | -9%
COC/C=C/C1=CC2=CC(=O)C(C)(OC(=O)c3ccc(Cl)nc3)C(=O)C2=CO1 (stereo not given) | -1% | -16% | 0% | ? | 6%
CCc1ccc(CNC(=O)C(CC)n2nc(C)c3c(C)n(-c4ccccc4)nc3c2=O)cc1 (stereo not given) | 1% | 9% | 5% | 12% | 5%
NC(=O)c1c(NC(NC(=O)c2ccco2)C(=O)c2ccc(Cl)cc2)sc2c1CCCC2 (stereo not given) | -3% | ? | -9% | 25µM* | -17%
COc1ccc(O)c(/C=N/n2c(-c3ccco3)csc2=Nc2cccnc2)c1 | 0% | -17% | 1% | -14% | -8%
CCN(CC)c1ccc2c(C)c(Cl)c(=O)oc2c1 | -1% | -1%[2.34 µM] | -3%[2.34 µM] | -3% | -6%
Cc1ccc(C)c(N2CCN(C(=O)Cn3c(-c4cccs4)cc4ccccc43)CC2)c1 | -20% | -12% | -4% | -15% | -1%
